Screening results from PubChem.
ELG1 genotox: qHTS screen for small molecules that induce genotoxicity in human embryonic kidney (HEK293T) cells expressing luciferase-tagged ELG1; HEK293T ELG1-luciferase reporter, luminescence, 16 h; Potency, µM (titrated, usually from 46 µM), for inactives: at the highest dose activity change, positive = activation, hits mostly activators; actives 1.3% (n = 330,000); AID 504466, 2011; note: % of control where 0% means no effect; nearly all actives have a fitted effect of over 60% in size
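After overnight (16 hr) compound treatment at 37 °C, ELG1-luciferase HEK293T cells were lysed with ONE-Glo; luminescence quantified 30 min later at room temperature.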
Rab9 prom act: qHTS Assay for Rab9 Promoter Activators | AID 485297, 2010 | actives 2.8% (n = 320,000) | Potency, µM (doses to about 9.22 µM), inactives show at the top dose activation, negative = inhibition, hits mostly activators | Huh7 Rab9 promoter-luciferase reporter, luminescence, 24 h; note: % of control where 0% means no effect; nearly all actives have a fitted effect of over 60% in size
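Stable Rab9-luc Huh7, 1500 cells/well, 2 h settle; cmpd in DMSO, 24 h, 37 °C/5% CO2; luciferase reagent 10 min RT; luminescence.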
FLuc modulator: qHTS profiling assay for firefly luciferase inhibitor/activator using purifed enzyme and Km concentrations of substrates (counterscreen for miR-21 project); Luciferin 4-monooxygenase (Photinus pyralis), P08659; purified FLuc, Km substrates, luminescence inhibition; Potency, µM (titrated, usually from 57.5 µM), for the others: at the top dose activity change, negative = inhibition, usual class: inhibitors; actives 6.9% (n = 360,000); AID 588342, 2011;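 note: plate controls were vehicle for no effect and reference inhibitor for full effect; nearly all actives have a fitted effect of over 55% in size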
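Purified P. pyralis luciferase, 10 nM final, with Km-level 10 uM D-luciferin and 10 uM ATP in 50 mM Tris acetate pH 7.5, 10 mM Mg acetate, 0.01% Tween-20, 0.05% BSA; 6-point qHTS titration about 60 µM downward; luminescence read.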
SMN2 splice enh: qHTS Assay for Enhancers of SMN2 Splice Variant Expression | actives 2.8% (n = 210,000) | Potency, µM (top dose mostly 46.1 µM), for the others: top-dose activity change, positive = activation, most hits filed as activators | AID 1458, 2008 | HEK293 SMN2-luciferase splicing reporter, luminescence, 30-36 h; note: % of control where 0% means no effect; nearly all actives have a fitted effect of over 55% in size
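HEK293 cells carry an SMN2 […]–luciferase reporter in which exon 7 inclusion puts luciferase in frame. Cells were plated 10-12 h before compound addition, then incubated 30-36 h at 37C. ONE-Glo luminescence was read; sodium butyrate at 4.5 mM final served as control.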
NPC1 prom act: qHTS Assay for NPC1 Promoter Activators | Huh7 NPC1 promoter luciferase reporter, 24 h | Potency, µM (titrated, usually from 9.22 µM), for the others: at the top dose activation, most hits filed as activators | actives 2.4% (n = 320,000); note: % of control where 0% means no effect; nearly all actives have a fitted effect of over 60% in size
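Luminescence from an NPC1 promoter-driven luciferase reporter in stably transfected Huh7 cells was measured after 24 h compound treatment at 37 °C, followed by 10 min ambient incubation with luciferase detection reagent.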
ELG1 DNA repair: qHTS screen for small molecules that inhibit ELG1-dependent DNA repair in human embryonic kidney (HEK293T) cells expressing luciferase-tagged ELG1; HEK293T ELG1-luciferase reporter, luminescence, 16 h; DNA damage induced by 5-fluorouridine; Potency, µM (highest dose often 46.1 µM), for the others: top-dose activity change, negative = inhibition, actives largely listed as inhibitors; actives 2.3% (n = 330,000); AID 504467, 2011; note: % is set by controls: 0 for no effect and ±100 for the full control effect; nearly all actives have a fitted effect of over 55% in size
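In this reporter screen, reduction of luminescence relative to DMSO vehicle indicated activity. Compounds and 5-fluorouridine were added together to 2,000 cells per well, incubated for 16 hr at 37 °C, then developed with ONE-Glo.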
ELG1 FLuc counter: qHTS screen for small molecules that inhibit ELG1-dependent DNA repair: Hit Confirmation in Cell-Based Luciferin Assay; Potency, µM (top dose mostly 46.1 µM), for the others: at the top dose activity change, negative = inhibition, hits mostly inhibitors; shares compounds with ELG1 DNA repair; cell-free firefly luciferase luminescence counter-screen, ViewLux; AID 624247, 2012; actives 3% (n = 350); note: % is set by controls: 0 for no effect and ±100 for the full control effect
ELG1 Luc conf: HTS assay for small molecules that inhibit ELG1-dependent DNA repair in human embryonic kidney (HEK293T) cells expressing luciferase-tagged ELG1: Hit Confirmation; Potency, µM (series often up to 46.1 µM), for the others: at the top dose activity change, negative = inhibition, actives largely listed as inhibitors; HEK293T ELG1-luciferase levels, luminescence; cells co-treated with 5-fluorouridine; actives 68% (n = 670); shares compounds with ELG1 DNA repair; note: % is set by controls: 0 for no effect and ±100 for the full control effect; nearly all actives have a fitted effect of over 55% in size
Target sequence (Q96QE3 whole entry, looked up): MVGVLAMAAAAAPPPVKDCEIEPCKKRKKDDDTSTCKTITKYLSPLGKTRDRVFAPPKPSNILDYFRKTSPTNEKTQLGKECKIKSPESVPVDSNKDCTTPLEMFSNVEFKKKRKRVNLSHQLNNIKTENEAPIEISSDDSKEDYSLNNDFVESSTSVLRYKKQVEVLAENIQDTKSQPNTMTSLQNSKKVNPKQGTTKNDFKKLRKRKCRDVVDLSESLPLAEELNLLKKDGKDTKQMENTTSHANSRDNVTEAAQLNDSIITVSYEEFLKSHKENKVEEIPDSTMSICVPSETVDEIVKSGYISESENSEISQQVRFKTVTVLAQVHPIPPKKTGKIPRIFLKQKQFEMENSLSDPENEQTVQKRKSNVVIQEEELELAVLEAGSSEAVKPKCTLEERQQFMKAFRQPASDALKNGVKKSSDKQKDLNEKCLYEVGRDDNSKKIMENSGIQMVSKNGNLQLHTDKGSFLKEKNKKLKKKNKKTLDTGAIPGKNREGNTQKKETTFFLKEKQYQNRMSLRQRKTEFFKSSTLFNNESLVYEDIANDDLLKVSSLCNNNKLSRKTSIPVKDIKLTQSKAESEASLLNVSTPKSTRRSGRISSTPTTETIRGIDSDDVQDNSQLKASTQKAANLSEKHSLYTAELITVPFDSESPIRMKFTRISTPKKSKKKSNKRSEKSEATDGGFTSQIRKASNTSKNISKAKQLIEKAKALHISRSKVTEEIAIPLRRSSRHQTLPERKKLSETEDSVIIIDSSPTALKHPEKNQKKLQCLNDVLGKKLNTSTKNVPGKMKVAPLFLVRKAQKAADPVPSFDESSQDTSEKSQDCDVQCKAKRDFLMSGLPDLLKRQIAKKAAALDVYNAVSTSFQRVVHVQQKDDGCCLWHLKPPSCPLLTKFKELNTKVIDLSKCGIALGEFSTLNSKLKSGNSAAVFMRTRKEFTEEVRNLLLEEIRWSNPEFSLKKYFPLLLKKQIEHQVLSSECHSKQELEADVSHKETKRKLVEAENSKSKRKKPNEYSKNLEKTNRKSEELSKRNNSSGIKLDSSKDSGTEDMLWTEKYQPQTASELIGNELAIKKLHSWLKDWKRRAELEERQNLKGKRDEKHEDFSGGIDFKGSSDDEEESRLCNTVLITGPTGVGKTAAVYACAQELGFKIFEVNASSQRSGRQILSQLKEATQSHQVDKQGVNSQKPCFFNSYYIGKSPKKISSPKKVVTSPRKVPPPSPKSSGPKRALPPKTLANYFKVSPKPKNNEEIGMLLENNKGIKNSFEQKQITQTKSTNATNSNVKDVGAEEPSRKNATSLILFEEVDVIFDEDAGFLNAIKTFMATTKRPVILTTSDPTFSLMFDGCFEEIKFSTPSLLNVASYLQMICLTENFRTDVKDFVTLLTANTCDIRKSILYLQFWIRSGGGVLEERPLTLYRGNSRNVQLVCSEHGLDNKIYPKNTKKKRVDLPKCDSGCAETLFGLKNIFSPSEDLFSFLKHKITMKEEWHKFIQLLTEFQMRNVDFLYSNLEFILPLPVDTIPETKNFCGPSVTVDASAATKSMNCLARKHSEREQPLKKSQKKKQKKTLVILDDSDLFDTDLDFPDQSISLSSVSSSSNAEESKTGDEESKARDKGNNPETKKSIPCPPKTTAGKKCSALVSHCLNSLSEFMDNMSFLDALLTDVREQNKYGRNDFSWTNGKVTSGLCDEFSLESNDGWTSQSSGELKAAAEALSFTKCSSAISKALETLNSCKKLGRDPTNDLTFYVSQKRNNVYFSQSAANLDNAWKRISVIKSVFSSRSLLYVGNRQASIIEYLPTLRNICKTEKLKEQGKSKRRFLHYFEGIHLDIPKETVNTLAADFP
ELG1 MMS Luc: MMS-stimulated human ELG1 repair inhibition, confirmed; shares compounds with ELG1 DNA repair; HEK293T luciferase-tagged ELG1 level, MMS stimulated; Potency, µM (series often up to 46.1 µM), without a hit: at the highest dose activity change, negative = inhibition, most hits filed as inhibitors; actives 53% (n = 670); note: % is set by controls: 0 for no effect and ±100 for the full control effect; nearly all actives have a fitted effect of over 60% in size
ELG1 5-FU: qHTS screen for small molecules that inhibit ELG1-dependent DNA repair: Hit Confirmation with 5FU Viability. AID 624250, 2012. 670 tested, under 10 active. cell viability with 5-FU, ELG1-dependent repair. Potency, µM (doses to about 46.1 µM), without a hit: at the top dose activity change, negative = viability loss, actives largely listed as cytotoxic. shares compounds with ELG1 DNA repair;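 note: ELG1-luc HEK293T cells cotreated with 5-fluorouridine at 10 µM final; viability measured 16 h after compound addition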
ELG1 MMS cell: qHTS screen for small molecules that inhibit ELG1-dependent DNA repair: Hit Confirmation with MMS Viability | Potency, µM (top dose mostly 46.1 µM), for inactives: at the highest dose activity change, negative = viability loss, usual class: cytotoxic | shares compounds with ELG1 DNA repair | Cell viability with MMS, ELG1-dependent DNA repair | actives 33% (n = 670) | AID 624251, 2012;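 note: ELG1-luc HEK293T cells co-treated with 10 µM MMS; viability read 16 h after compound addition; % is set by controls: 0 for no effect and ±100 for the full control effect; nearly all actives have a fitted effect of over 60% in size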
ELG1 unstim viab: qHTS screen for small molecules that inhibit ELG1-dependent DNA repair: Hit Confirmation with Unstimulated Viability Assay; shares compounds with ELG1 DNA repair; cell viability counter-screen, unstimulated, luminescence; Potency, µM (titrated, usually from 45.9 µM), without a hit: top-dose activity change, negative = loss of viability, usual class: cytotoxic; actives 8% (n = 900);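 note: compound exposure lasted 16 hours before reading; % is set by controls: 0 for no effect and ±100 for the full control effect; nearly all actives have a fitted effect of over 55% in size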
FLuc biochem: qHTS screen for small molecules that inhibit ELG1-dependent DNA repair: Hit Confirmation in Biochemical Luciferin Assay | actives 10% (n = 350) | AID 624253, 2012 | Potency, µM (doses to about 57.5 µM), inactives show top-dose activity, negative = inhibition, hits mostly inhibitors | shares compounds with ELG1 DNA repair | purified firefly luciferase, luminescence counter-screen; note: % is set by controls: 0 for no effect and ±100 for the full control effect
The depositor's hits bear a star; ? = inconclusive; . = no result given; [ ] = remark or other dose. An excerpt weighted towards active compounds, which were near 9.3% of everything screened. Calls come from the whole dose curve; as a rule, active = well fitted curve in the direction sought with a large enough effect; inconclusive = small, poorly fitted or top-dose-only effect, or another doubt; inactive = no such curve, though single readings can be large; an effect the other way counts as inactive or inconclusive. Potency is the fitted concentration of half-maximal effect.

SMILES	ELG1 genotox	Rab9 prom act	FLuc modulator	SMN2 splice enh	NPC1 prom act	ELG1 DNA repair	ELG1 unstim viab	others
Cc1sc2ncnc(N3CCC(C(=O)N(C)CC(=O)Nc4ccc(Cl)c(C(F)(F)F)c4)CC3)c2c1C	-13%	-9%	14%	.	-7%	3.7µM*	?	ELG1 FLuc counter=?;ELG1 Luc conf=7.1µM*;ELG1 MMS Luc=7.1µM*;ELG1 5-FU=?;ELG1 MMS cell=?;FLuc biochem=-15%
O=C1CC(c2ccccc2)CC(=O)C1=CN1CCCC1 (stereo unspecified)	-2%	-4%	-3%	.	-2%	-5%	.
COc1ccc(C(=O)Nc2ccc(S(=O)(=O)Nc3ncccn3)cc2)cc1OC	0%	-1%	5%	.	-9%	-7%	.
COc1ccc(-n2c(C)c(C(C)=O)c3cc(O)ccc32)cc1	-38%	-2%	11%	-11%	17%	0.82µM*	8%	ELG1 FLuc counter=?;ELG1 Luc conf=0.89µM*;ELG1 MMS Luc=?;ELG1 5-FU=1%;ELG1 MMS cell=?;FLuc biochem=0%
CCOC(=O)c1nn(-c2ccc(C)cc2)c(=O)cc1OCC(=O)Nc1cccc(C)c1	0%	-6%	-1%	.	2%	18%	.
Cc1cccc(NC(=O)CSc2nc3ccccc3o2)c1	1.5µM*	0.89µM*	?	?	1.4µM*	?	16%	ELG1 FLuc counter=67%;FLuc biochem=-6%
COc1ccccc1CNS(=O)(=O)c1ccc(-n2cnnn2)c(C)c1	4%	-3%	0%	.	-3%	6%	.
COc1ccc(CCNc2nc(-c3cccnc3)nc3ccccc23)cc1OC	-3%	-1%	-18%	.	0%	2.6µM*	?	ELG1 FLuc counter=14%;ELG1 Luc conf=3.2µM*;ELG1 MMS Luc=13µM*;ELG1 5-FU=?;ELG1 MMS cell=?;FLuc biochem=?
COc1cc2[nH]c(=O)n(CCCCCC(=O)N3CCN(c4cccc(C(F)(F)F)c4)CC3)c(=O)c2cc1OC	.	.	-8%	-13%	.	.	.
CC1CCCN(C(=O)c2ccc(NS(=O)(=O)c3ccc4[nH]c(=O)[nH]c4c3)cc2)C1 (stereo unspecified)	2%	-8%	-1%	.	-2%	0%	.
COc1ccc(/C=N/NC(=O)Nc2cccc3nsnc23)cc1OC	1%	-11%	-20%	-8%	3%	2.6µM*	?	ELG1 Luc conf=2.8µM*;ELG1 MMS Luc=22µM*;ELG1 5-FU=?;ELG1 MMS cell=?
Cc1ccc2nc(Nc3nc(-c4ccccc4)cc(=O)[nH]3)nc(C)c2c1	?	-4%	-11%	-21%	-2%	-5%	.
COc1ccc(-c2noc(CCCCC(=O)N3CCN(c4cc(C)ccc4C)CC3)n2)cc1	1%	.	.	.	.	?	14µM*	ELG1 Luc conf=?;ELG1 MMS Luc=1.3µM*;ELG1 5-FU=-4%;ELG1 MMS cell=1.1µM*
O=C(c1ccncc1)c1ccc(NC(=O)c2cccs2)cc1	-5%	18%	?	-33%	7%	?	.
CSc1nc(-c2cccs2)c(C#N)c(=O)[nH]1	0%	-5%	?	.	-5%	9%	.
S=c1[nH]c(-c2ccccc2)cn1/N=C/c1cccc2ccccc12	-2%	1%	?	-2%	0%	-14%	.
CC(=O)Nc1ccc(NC(=O)c2ccc(CSc3ccccc3)o2)cc1	-5%	-3%	-5%	-48%	-2%	?	.
Cn1c(=O)c2c(nc(NCc3ccco3)n2C)n(C)c1=O	0%	1%	6%	.	-3%	2%	.
COc1ccc(-c2nnc(SC(C)C(=O)Nc3cccc(Cl)c3)o2)cc1 (stereo unspecified)	21µM*	4µM*	-18%	16µM*	?	?	1%
CCCCNC(=O)Nc1ccon1	2%	-9%	1%	-27%	0%	-5%	.
Cc1ccc(NC(=S)N(Cc2cccc(Br)c2)CC2CCC(C(=O)O)CC2)cc1 (stereo unspecified)	2%	-3%	?	.	-8%	-6%	.
O=C(CSCc1ccc(F)cc1)Nc1ccccc1C(=O)N1CCOCC1	1%	0%	-1%	12%	1%	15%	.
O=C(CSc1nnc(Cc2ccccc2)o1)Nc1ccccc1	4%	-10%	-1%	4%	-1%	4%	.
O=C1NC[C@H](c2ccccc2)OC(=O)[C@H](Cc2ccc(F)cc2)CC/C=C/C[C@H]1CC(=O)N(CCO)Cc1ccccc1	-11%	.	.	.	.	2.9µM*	-13%	ELG1 Luc conf=11µM*;ELG1 MMS Luc=13µM*;ELG1 5-FU=?;ELG1 MMS cell=?
O=C(CSc1nc2ccccc2o1)Nc1ccccc1N1CCCCCC1	1%	-2%	-3%	-28%	-8%	3%	-20%	ELG1 FLuc counter=4%;FLuc biochem=-8%
